GDH-TPI counter = inhibits GDH-TPI coupling enzymes, artifact for Mtb FBA screen | GDH-TPI coupled enzyme counterscreen, NADH absorbance | inhibition, % at 4.8 µM | 360,000 compounds, 1.2% hits | AID 588335; in the data active means inhibition above about 30%
Mtb UGM inh = blocks M. tuberculosis UGM enzyme; P9WIQ1; purified UGM, fluorescence polarization probe displacement; inhibition, % at 10 µM; 320,000 compounds, 0.06% hits; AID 504406; in the data active means inhibition above about 10%, passing the limit was not always enough; inconclusive means no clear call, values can overlap the other calls
Target sequence (P9WIQ1 whole entry, looked up): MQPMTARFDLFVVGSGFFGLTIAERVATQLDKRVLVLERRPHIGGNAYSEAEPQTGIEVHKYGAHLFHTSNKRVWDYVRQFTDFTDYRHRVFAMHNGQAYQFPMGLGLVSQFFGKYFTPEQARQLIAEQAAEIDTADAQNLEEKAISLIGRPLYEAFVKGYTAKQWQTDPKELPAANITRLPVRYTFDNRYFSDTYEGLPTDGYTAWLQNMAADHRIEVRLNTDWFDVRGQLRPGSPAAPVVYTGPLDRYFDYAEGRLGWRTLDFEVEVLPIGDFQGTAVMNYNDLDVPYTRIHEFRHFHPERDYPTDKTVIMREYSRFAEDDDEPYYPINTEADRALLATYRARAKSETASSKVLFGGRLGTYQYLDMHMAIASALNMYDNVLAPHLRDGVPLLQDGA
Rv3671c protease = inhibits the M. tuberculosis serine protease Rv3671c; P9WHR9; inhibition, % at 5.96 µM; 320,000 compounds, 0.048% hits; AID 2606; in the data active means inhibition above about 38%;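 further: extracellular domain of Rv3671c used as enzyme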
FBA Mtb inh = Mtb fructose-bisphosphate aldolase inhibition. P9WQA3. purified M. tuberculosis FBA, fluorescence read-out. inhibition, % at 1 µM. 360,000 compounds, 2.3% hits. AID 588726; in the data active means inhibition above about 27%
Mtb betalactam = beta-lactam sensitization of Mtb H37Rv. M. tuberculosis H37Rv growth with meropenem, percent inhibition. inhibition, % at 25 µM. 330,000 compounds, 0.27% hits; call rule not given here;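 further: growth measured after seven days incubation then overnight dye step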
Numbers stand for hits; 0 = inactive; ? = inconclusive; - = not tested or not shown; + = active, no number. An excerpt weighted towards active compounds, which were near 3.5% of everything screened.

SMILES	GDH-TPI counter	Mtb UGM inh	Rv3671c protease	FBA Mtb inh	Mtb betalactam
COc1ccc(/C=N/NC(=O)c2cccc([N+](=O)[O-])c2)c2ccccc12	0	0	0	0	0
CC(/C=C/c1ccccc1)=N/NC(=O)c1cnccn1	0	0	0	0	0
CC(=O)C1=C(C)NC(=O)CC1c1ccc(Br)cc1 (configuration not stated)	0	0	0	0	0
CCn1c(O)c(N=NC(=O)CNC(=O)c2cccnc2)c2ccccc21	37.2	-	-	0	-
CCOc1ccc(-c2c(C(=O)N/N=C/c3ccco3)nnn2-c2nonc2N)cc1	43	0	0	0	0
Cc1ccc(-c2nn(CCC#N)cc2C=C(C#N)C#N)cc1	33.5	0	0	0	0
O=C1C2C(c3ccccc3)=NN(c3ccccc3)C2C(=O)N1c1ccccc1 (configuration not stated)	0	0	0	0	0
CC(OC(=O)CSc1ccccc1)C(=O)NC1CCCCC1C (configuration not stated)	0	-	-	0	-
C=CCNc1oc(-c2cccc3ccccc23)nc1C#N	0	0	0	+	0
NC(=O)/C(=C/c1ccc2c(c1)OCO2)NC(=O)c1ccco1	0	0	0	0	0
CN1/C(=C/C(=O)c2cccs2)Sc2ccccc21	0	0	0	0	0
O=C(N/N=C/c1ccc([N+](=O)[O-])o1)c1cc2ccccc2o1	37.4	0	0	0	0
COc1cc(OC)c(-c2sc(Nc3ccccc3)n[n+]2-c2ccc(F)cc2)cc1OC	38.0	0	0	0	0
Cc1ccc(-c2nnc(Nc3ccc(C(=O)N(C)C)cc3)c3ccccc23)cc1S(=O)(=O)NCC1CCCO1 (configuration not stated)	0	0	0	0	0
CC1=CN2C(=NC(=O)CC2(C)C(=O)N(CC(=O)NC2CCCC2)c2cc(C)cc(C)c2)C=C1 (configuration not stated)	0	0	0	144	0
Nc1nnc(CC(=O)N/N=C/c2ccc(-c3ccccc3)o2)s1	46.7	0	0	0	0
COc1cc(/C=N/NC(=S)NCCc2ccccc2)cc(OC)c1OC	40.8	0	-	0	0
O=c1c2ccccc2nc(/C=C/c2ccc(Br)cc2)n1CCCO	0	0	0	0	0
COc1ccc(C=NNC(=O)NN=Cc2ccc(OC)c(OC)c2)cc1OC	47.8	-	-	0	-
O=C(Nc1cccc(-c2cn3cccnc3n2)c1)c1ccco1	0	0	0	+	0
COc1ccc(Cl)cc1NC(=O)C/C(C)=N/NC(=O)COc1ccc(C)cc1	0	0	0	0	0
Cc1nc(C)c(C(=O)N/N=C/c2c[nH]c3ccccc23)s1	0	0	0	0	0
CC(=O)c1cnc(Nc2ccccc2)s1	0	0	0	0	0
COc1cc(/C=N/NC(=O)Cc2nnc(N)s2)cc(OC)c1OC	0	0	0	0	0
CCN(C(=O)COC(=O)c1ccc(O)cc1O)c1c(N)n(Cc2ccccc2)c(=O)[nH]c1=O	0	10.2	0	0	0
SMILES	GDH-TPI counter	Mtb UGM inh	Rv3671c protease	FBA Mtb inh	Mtb betalactam
COCCNC(=O)[C@H]1N2C(=O)c3c(ccc(OC)c3OC)C2SC1(C)C (some centres not stated)	0	0	0	0	0
Cc1ccc2c(C)c(C(=O)N(Cc3ccc(N(C)C)cc3)C3CCS(=O)(=O)C3)oc2c1 (configuration not stated)	0	0	0	0	0
Cc1noc(C)c1COC(=O)c1ccc(-c2nc3ccccc3s2)s1	0	0	0	0	0
Cc1cc(-c2nnc(SCC(=O)Nc3ccccc3C)n2N)n[nH]1	0	0	0	0	0
O=C(CCN1C(=O)S/C(=C/c2ccc(F)cc2)C1=O)Nc1ccc(O)c(C(=O)O)c1	31.8	0	0	0	0
CCOc1cc(C=C2C(=O)NC(=S)NC2=O)ccc1O	34	-	-	0	-
Cc1cc(C)n2cc(CSCc3ccccc3)nc2n1	0	0	0	160	0
O=C(C1CCCN(Cc2ccc(Br)cc2)C1)N1CCCCC1 (configuration not stated)	0	0	0	0	0
O=c1[nH]c2cc3c(cc2cc1C(c1nnnn1CC1CCCO1)N1CCCCCC1)OCCO3 (configuration not stated)	0	0	0	0	0
c1ccc(-c2oc3ncnc(NCCCn4ccnc4)c3c2-c2ccccc2)cc1	0	0	0	51	0
O=C(CN1CCCC1)N/N=C/c1ccc(-c2cccc(Cl)c2)o1	31.9	0	0	0	0
COc1cc(NC(=O)C2CCCN(c3ncccn3)C2)cc(OC)c1 (configuration not stated)	0	0	0	0	0
CCN(Cc1ccccc1)c1ccc(/C=N/NC(=O)c2cccc(S(=O)(=O)N3CCOCC3)c2)cc1	43.2	0	0	0	0
O=C(Cc1cnn(-c2ccccc2)c1)c1ccc(O)c(O)c1O	0	0	0	0	0

Compound activity deposited in PubChem BioAssay by several laboratories.
